Source: PubChem BioAssay
KCNQ2 block: blocks the rat KCNQ2 potassium channel. CHO-K1 KCNQ2, FluxOR thallium flux, 20 min; active compounds read low. B-score at 10 µM. 1.1% of 310,000 active;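 active = fluorescence ratio B-score at most minus 3 library SDs, with starting brightness B-score within 2 library SDs, cut at about -5.5 in these data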
Target sequence (O88943 whole entry, looked up): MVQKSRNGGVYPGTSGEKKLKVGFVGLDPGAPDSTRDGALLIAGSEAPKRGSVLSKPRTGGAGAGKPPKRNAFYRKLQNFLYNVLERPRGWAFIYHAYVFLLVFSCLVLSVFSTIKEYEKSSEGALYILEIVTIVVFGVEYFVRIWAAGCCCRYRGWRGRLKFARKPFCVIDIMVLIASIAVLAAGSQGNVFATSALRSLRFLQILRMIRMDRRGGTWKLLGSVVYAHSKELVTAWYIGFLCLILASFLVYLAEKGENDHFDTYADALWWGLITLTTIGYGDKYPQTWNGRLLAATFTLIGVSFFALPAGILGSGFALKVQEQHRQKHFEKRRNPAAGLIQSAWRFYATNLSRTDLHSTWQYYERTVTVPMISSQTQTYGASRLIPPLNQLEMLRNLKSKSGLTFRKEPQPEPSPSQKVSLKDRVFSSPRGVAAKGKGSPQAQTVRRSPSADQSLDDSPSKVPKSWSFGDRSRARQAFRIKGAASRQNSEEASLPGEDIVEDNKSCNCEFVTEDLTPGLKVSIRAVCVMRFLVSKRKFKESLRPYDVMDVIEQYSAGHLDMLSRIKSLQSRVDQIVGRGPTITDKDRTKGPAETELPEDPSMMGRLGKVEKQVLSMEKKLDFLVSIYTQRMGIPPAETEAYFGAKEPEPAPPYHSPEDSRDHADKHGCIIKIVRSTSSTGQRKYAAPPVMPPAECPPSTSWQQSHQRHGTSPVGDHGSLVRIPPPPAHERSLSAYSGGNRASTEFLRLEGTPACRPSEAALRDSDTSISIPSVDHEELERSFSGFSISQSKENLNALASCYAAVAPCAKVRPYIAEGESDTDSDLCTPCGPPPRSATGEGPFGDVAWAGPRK
KCNQ2 pot: potentiators of rat KCNQ2 potassium channel | B-score at 10 µM | 0.54% of 310,000 active | CHO-K1 KCNQ2, FluxOR thallium flux fluorescence; active compounds read high;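 active = fluorescence ratio B-score at least 3 SD of library B-scores, with initial fluorescence B-score within 3 of them, cut at about 5.3 in these data; same plate scores as AID 2156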;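 also: B-score of peak minus minimum over baseline fluorescence ratio after K+ and Tl+ stimulus; positive B-score means potentiation of KCNQ2 with more thallium influx and brighter signal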
Large screens that a line does not name were inactive. Compounds with a hit are over-represented: about 1.6% of the library has one in this group of screens.

COc1ccc(NC2CCCN(C(=O)C3(C)CCCCC3)C2)cc1OC (stereo not drawn)	none (no result: KCNQ2 pot)
CCOc1ccc(N2CC(C(=O)Nc3nnc(Cc4ccccc4)s3)CC2=O)cc1 (stereo not drawn)	none (no result: KCNQ2 pot)
CC1(C)CC2CC(C)(CN2C(=S)NC(=O)c2ccccc2Cl)C1 (stereo not drawn)	KCNQ2 pot 10
Cc1cccc(NC(=S)NC2CC3C=CC2C3)c1 (stereo not drawn)	none
Cc1ccc(-c2nc3cnccn3c2Nc2ccc3c(c2)OCO3)cc1	none (no result: KCNQ2 pot)
CCOc1cc(C)cc2oc(=O)cc(-c3ccccc3)c12	none (no result: KCNQ2 pot)
CCOC(=O)c1cc(-c2ccco2)nc2c1c(C)nn2-c1ccccc1	KCNQ2 block -6.05
C=CCn1c(COc2ccccc2)nnc1SCC(=O)N/N=C/c1cc(Cl)ccc1O	KCNQ2 block -6.37
C/C(=C\C(=S)Nc1ccccc1)Nc1cccc2ccccc12	none (no result: KCNQ2 pot)
COc1ccc(CN(C)CC(=O)Nc2cccc3ccccc23)cc1F	KCNQ2 block -5.8
O=C(COc1ccccc1)NCCSCc1ccc(Cl)cc1	KCNQ2 block -6.6
CC1(c2nnc(Cc3ccccc3)o2)CC(c2ccc([N+](=O)[O-])cc2)=NO1 (stereo not drawn)	none (no result: KCNQ2 pot)
CC1=NN(C(=O)c2cc(C)nn2C)C(O)(C(F)(F)F)C1 (stereo not drawn)	KCNQ2 pot 6
Cc1cccc(/C=N/NC(=O)c2cc(Br)ccc2OCc2ccccc2)n1	KCNQ2 block -5.9
CCOC(=O)N1CCC(NC(=O)c2oc3c(C)c(C)ccc3c2C)CC1	KCNQ2 block -5.66
CCOC(=O)C1(Cc2ccccc2)CCCN(Cc2cccc(C(C)=O)c2)C1 (stereo not drawn)	KCNQ2 block -6
CCCCN(C)Cc1c(C(=O)N2CCc3ccccc3C2)nc2ccc(Cl)cn12	KCNQ2 block -5.6
C/C(CC(=O)Nc1ccc(F)cc1F)=N\NC(=O)C(=O)N1CCCCC1	none
CC(C)C[C@H](NC(=O)OC(C)(C)C)c1nnc(SCc2ccccc2)o1	KCNQ2 block -6.87
CCCN(CCC)c1nc(C#N)nc(N(CCC)CCC)n1	KCNQ2 block -7.9
COc1ccc(OC)c(C2=C/C(=C/c3ccccn3)C(=O)O2)c1	none (no result: KCNQ2 pot)
Clc1ccc(Cl)c(OCCCCNCc2ccccc2)c1	none (no result: KCNQ2 pot)
COc1ccccc1CNc1cc(CSc2ccc(Cl)cc2)nc(C)n1	KCNQ2 block -6.11
O=C(O)c1cccc(N/N=C/c2cc(Br)cc(Br)c2O)c1	KCNQ2 pot 5.8
CCOC(=O)c1c(NC(=O)/C=C/C(=O)O)sc(C)c1-c1ccc(C(C)(C)C)cc1	KCNQ2 pot 7
CC(=O)N(CCC(Cc1ccccc1)c1ccc2c(c1)OCO2)Cc1ccc(Cl)cc1 (stereo not drawn)	KCNQ2 block -10
Cc1ccccc1CNC(=O)C1CCC(=O)N(Cc2cccc(F)c2)C1 (stereo not drawn)	KCNQ2 block -6.32
Cc1ccc(S(=O)(=O)NCC(=O)Nc2cccc([N+](=O)[O-])c2)cc1	none
O=C(NCC1CCN(Cc2cccc(Cl)c2)CC1)Nc1ccccc1Cl	none
CCC(Oc1ccccc1)C(=O)NCCOC (stereo not drawn)	none (no result: KCNQ2 pot)
O=C(N/N=C/c1ccco1)C1CC1	none
Cc1ccc(C(=O)NCCc2nnc3ccc(SCC(=O)Nc4ccccc4F)nn23)cc1	none (no result: KCNQ2 pot)
O=C(Nc1ccccc1F)c1ccc(-n2cncn2)nc1	none (no result: KCNQ2 pot)
COc1ccc(N2CCN(c3oc(Cc4cccc5ccccc45)nc3C#N)CC2)cc1	KCNQ2 block -6.95
NS(=O)(=O)c1ccc(NCc2ccccc2OCc2ccccc2F)cc1	none
CC(NC(=O)c1ccccc1)C(=O)NC1=NCCS1 (stereo not drawn)	none
COc1ccc(NC2CCCN(C(=O)c3cn(C)c4ccccc34)C2)cc1 (stereo not drawn)	none (no result: KCNQ2 pot)
CCOC(=O)C/C(N)=N/N(C)c1ncc(C(F)(F)F)cc1Cl	none (no result: KCNQ2 pot)
CN(C)C(CNC(=O)c1ccc(S(=O)(=O)Nc2cccc(C(F)(F)F)c2)cc1)c1ccco1 (stereo not drawn)	none (no result: KCNQ2 pot)
Cc1nn(-c2ccccc2)c(N)c1-c1ccccc1	none (no result: KCNQ2 pot)
CC(=O)Nc1ccccc1OCC(=O)NC(C)c1ccccc1 (stereo not drawn)	none
CCOC(=O)C1=C(C)N=c2s/c(=C/c3ccccc3)c(=O)n2C1c1ccc(OC)c(OC)c1 (stereo not drawn)	none (no result: KCNQ2 pot)
CC(C)CC(=O)Nc1ccc2c3c(cccc13)CC2	KCNQ2 pot 26
Cc1cc(C(=O)c2ccccc2)c(NC(=O)CCl)s1	none (no result: KCNQ2 pot)
Cc1cc(C)c(S(=O)(=O)NCc2ccccn2)cc1C	none (no result: KCNQ2 pot)
NNC(=O)c1ccc(COc2ccc3ccccc3c2)o1	none
O=C1CC2(CCCC2)C(=O)N1c1ccc(S(=O)(=O)NCC2CC2)cc1Cl	none (no result: KCNQ2 pot)
Cc1ccc(-n2cccc2/C=C2/C(=N)N3C(=NC2=O)SN=C3S(C)(=O)=O)cc1	none (no result: KCNQ2 pot)
Cc1cccc(-c2cc(C(=O)Nc3ccncc3)c3ccccc3n2)c1	none (no result: KCNQ2 pot)
C/C=C/c1ccc(OCCNCc2ccccc2)c(OC)c1	none (no result: KCNQ2 pot)
CC1c2[nH]c3ccccc3c2C[C@H]2C(=O)N(CCCN(C)C)CC(=O)N12 (stereo partly drawn)	none
O=C(NCCCN1CCOCC1)c1cccc(S(=O)(=O)Nc2cc(Cl)ccc2Cl)c1	none
COC(/C=C/Nc1ccc(Br)cc1)=C(C#N)C#N	none (no result: KCNQ2 pot)
C(=N\Nc1ncnc2nc[nH]c12)/c1cccs1	none
CC(C)Sc1nnc([C@H](Cc2c[nH]c3ccccc23)NC(=O)OC(C)(C)C)o1	none (no result: KCNQ2 pot)
COc1ccc(/C=C2\SC(=S)NC2=O)cc1OS(=O)(=O)c1ccc(NC(C)=O)cc1	none (no result: KCNQ2 pot)
O=C1C2C3C=CC(CC3)C2C(=O)N1c1ccccc1[N+](=O)[O-] (stereo not drawn)	none
Cc1cccc(C(=O)NC2CCN(S(=O)(=O)c3ccc(F)cc3)CC2)c1	none
Cc1cc(C)c2c(n1)SCC(=O)N2CC(=O)Nc1ccc(Br)c(C)c1	none (no result: KCNQ2 pot)
O=C(Nc1cccc(OCC(=O)N2CCOCC2)c1)c1cccc([N+](=O)[O-])c1	none
COc1cc(/C=C(/C(=O)c2cccs2)c2nc3ccccc3[nH]2)ccc1O	KCNQ2 block -7.6
COc1cc2[nH]c(C(=O)N3CCN(c4ccccc4F)CC3)cc2c(OC)c1OC	none
CC(NC(=O)/C(C#N)=C/c1ccc(OCC(=O)O)cc1)c1ccccc1 (stereo not drawn)	none (no result: KCNQ2 pot)
COc1cc2c(cc1OC)C(c1ccc(-c3cc(Cl)ccc3Cl)o1)=NCC2	none (no result: KCNQ2 pot)
Cc1ccccc1-n1ncc(C(C)NC(=O)c2ccco2)c1C (stereo not drawn)	none (no result: KCNQ2 pot)
CC(C)Cc1csc(NC(=O)C(C)C)c1C(=O)O	none
CCc1ccc(NC(=S)Nc2ccc3[nH]c(=O)[nH]c3c2)cc1	none (no result: KCNQ2 pot)
COc1ccccc1NC(=O)c1sc2ncn(Cc3ccccc3C)c(=O)c2c1C	KCNQ2 block -5.8
CCN(CC(=O)Nc1ccccc1OC)C(=O)CCOc1ccc(C(C)(C)C)cc1	KCNQ2 block -6.3
CCc1nc(N2CCC(C)CC2)c2oc3ccccc3c2n1	KCNQ2 block -5.9
CC[C@H](C)[C@@H](CNC)NC[C@@H](Cc1ccc(O)cc1)NCC(C)(C)C	none
NC(=O)c1ccc(CSc2nc3ccccc3s2)cc1	none
